We go through five compounds from the supplement of paper PMC6897291.

This assay deals with RIVA. Put plainly: growth inhibition by drug alone (1 - RLU/untreated control) (fraction); higher = stronger inhibition. Conditions: 177Lu-lilotomab satetraxetan 0 ug/ml. On the procedure:
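RIVA (RI-1) ABC-DLBCL cells were pretreated or not for 18 h with 0.5 ug/ml 177Lu-lilotomab satetraxetan (600 MBq/mg), washed and seeded (3000 cells/well) on 384-well plates pre-printed with the Selleck Cambridge Cancer Compound library. Viability was read by RealTime-Glo luminescence on days 3-6 after seeding. Effect = 1 - RLU/mean RLU of the 48 untreated no-drug control wells per plate; Bliss score = (M-E)/(1-Fa).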

For the compound `Nc1ncn([C@@H]2O[C@H](CO)[C@@H](O)[C@H]2O)c(=O)n1` [Azacitidine (Vidaza)], the “growth inhibition by drug alone” value by setting is: (10 nM, time (day): 3) -0.294; (10 nM, time (day): 4) -0.286; (10 nM, time (day): 5) -0.358; (10 nM, time (day): 6) -0.438; (100 nM, time (day): 3) -0.343; (100 nM, time (day): 4) -0.332. The “growth inhibition by drug alone” value is, setting by setting: (100 nM, time (day): 5) -0.3; (100 nM, time (day): 6) -0.406.
`N#CCNC(=O)c1ccc(-c2ccnc(Nc3ccc(N4CCOCC4)cc3)n2)cc1`: the “growth inhibition by drug alone” value was -0.164 (10 nM, time (day): 3); -0.233 (10 nM, time (day): 4); -0.267 (10 nM, time (day): 5); -0.364 (10 nM, time (day): 6); -0.378 (100 nM, time (day): 3); -0.377 (100 nM, time (day): 4). Moreover, the “growth inhibition by drug alone” value (100 nM, time (day): 5) was -0.416 and the “growth inhibition by drug alone” value (100 nM, time (day): 6) was -0.56.
On to `CCc1ccc(CCOc2ccc(CC3SC(=O)NC3=O)cc2)nc1` (stereo not given) [Pioglitazone (Actos)], for which the “growth inhibition by drug alone” value was -0.15 (10 nM, time (day): 3); -0.212 (10 nM, time (day): 4); -0.202 (10 nM, time (day): 5); -0.191 (10 nM, time (day): 6); -0.391 (100 nM, time (day): 3); -0.381 (100 nM, time (day): 4). Moreover, the “growth inhibition by drug alone” value by setting is: (100 nM, time (day): 5) -0.369; (100 nM, time (day): 6) -0.359.
Take `C=CC(=O)Nc1cccc(Oc2nc(Nc3ccc(N4CCN(C)CC4)cc3OC)ncc2Cl)c1`: the “growth inhibition by drug alone” value was -0.189 (10 nM, time (day): 3); -0.196 (10 nM, time (day): 4); -0.216 (10 nM, time (day): 5); -0.258 (10 nM, time (day): 6); -0.151 (100 nM, time (day): 3); -0.238 (100 nM, time (day): 4). The “growth inhibition by drug alone” value is -0.251 (100 nM, time (day): 5) and -0.328 (100 nM, time (day): 6).
Consider `O=C(Cc1ccc(-c2ccc(OCCN3CCOCC3)cc2)cn1)NCc1ccccc1`, for which the “growth inhibition by drug alone” value (10 nM, time (day): 3) is 0.0653; the “growth inhibition by drug alone” value (10 nM, time (day): 4) was found to be 0.0193; the “growth inhibition by drug alone” value (10 nM, time (day): 5) was -0.0159; the “growth inhibition by drug alone” value (10 nM, time (day): 6) was -0.201; the “growth inhibition by drug alone” value (100 nM, time (day): 3) came out at 0.766; the “growth inhibition by drug alone” value (100 nM, time (day): 4) worked out at 0.708. Moreover, the “growth inhibition by drug alone” value (100 nM, time (day): 5) came out at 0.676 and the “growth inhibition by drug alone” value (100 nM, time (day): 6) amounted to 0.605.
